One may read the inhibition as the change of the read-out against control, counted positive when it falls.

Hit rate of the full screen: of about 350,000 compounds, about 2,400 (0.69%) were called active. Many of the other results were omitted from the sample, so actives are more common in it than they were. Values without a mark were called inactive. Rule as the data show it: active = inhibition above about 41%; inconclusive = no clear call, values can overlap the other calls; inactive = below that.

83 molecules from PubChem BioAssay AID504558 (Broad Institute, 2011) can be followed below.

A short description of this test: blockers of LMP1-induced NF-kB reporter signal – cell-based, luminescence, single point, primary screen (AID 504558).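 Also: 0% = neutral control wells and 100% = reference inhibitor control.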 Conditions: LMP1-induced NF-kappaB luciferase reporter cells, at 12.5 µM, active compounds read high.
Turning to `CC1(C)C2CCC1(C)C(OC(=O)c1ccc(O)cc1)C2` (stereo not drawn), the inhibition is -2.13%. As to `C#Cc1cc(N2CCN(C(=O)c3ccoc3)CC2)n2nc(-c3cccc(Cl)c3)cc2n1`, the inhibition was 53.9% (active). In the case of `O[C@H]1C[C@H](c2ccc(Cl)cc2)N(Cc2cccs2)C[C@@H]1n1cc(C2CC2)nn1`, the inhibition was 1.65%. As to `O=C1CCC(C(=O)OCC(=O)Nc2ccc(OC(F)F)cc2)=NN1`, the inhibition was -2.22%. In the case of `O=C(C[C@H]1C[C@H]2c3cc(NS(=O)(=O)c4ccc(F)cc4)ccc3O[C@H]2[C@H](CO)O1)NCc1cc(F)ccc1F`, the inhibition is 4.21%. Turning to `Cc1cccc(NC(=O)COc2ccc(Br)cc2C)n1`, the inhibition was -11.9%.

In the case of `CC[C@]1(C(=O)OC)[C@H]2C(=O)N(Cc3ccccc3)C(=O)[C@H]2[C@H]2CN=C(SCc3ccccc3)N21`, the inhibition is -0.0665%. On to `C=CCOc1ccccc1CNn1c(C)n[nH]c1=S`, for which the inhibition was -1.28%.

Turning to `CC(C)C1CCN(C(=O)C2CCC(=O)N(C3CCCCCC3)C2)CC1` (stereo not drawn), the inhibition is -25.4%. Regarding `O=C(/C=C\c1ccc2c(c1)OCO2)NC1(C(=O)Nc2ccc3c(c2)OCCO3)CCCCC1`, the inhibition is -3.03%.

Turning to `O=C(NCC(F)(F)F)c1ccc(S(=O)(=O)NCCc2ccc3c(c2)OCCO3)cc1`, the inhibition is 0.519%. `Cc1cc(Nc2ccc(Br)cc2)nc2ccccc12`: the inhibition was -19.5%. Turning to `CCN(CC)c1ccc(/C=N/NC(=O)c2cnccn2)c(O)c1`, the inhibition is 66.9% (active).

For `CC1(C)CC(N2CCN(C(c3ccccc3)c3ccccc3)CC2)=CC(=[N+]2CCCCC2)C1`, the inhibition is 50.9% (active). `CCOc1ccc(S(=O)(=O)N2CCN(C(=S)NCC3CCCO3)CC2)cc1` (stereo not drawn): the inhibition was -0.069%. To `Cc1ccc(NC(=O)Cn2sc3ccccc3c2=O)cc1` belongs 0.665%; to `O=C(CCc1ccc(O)cc1)NN=Cc1cc(Br)ccc1O`, 6.93%; to `COc1ccc(-c2cn3ccc(C)cc3n2)cc1`, 48.2% (active). Take `COc1cccc(-c2nnc(NC(=O)c3ccc(S(=O)(=O)N(CC(C)C)CC(C)C)cc3)o2)c1`: the inhibition was 44.9% (active). Consider `O=C(CSc1c2c(nc3ccc(Cl)cc13)CCCC2)NCc1ccco1`, for which the inhibition was 19.1%.

Regarding `Cc1sc2nc(-c3ccccc3F)oc(=O)c2c1C`, the inhibition is 1.32%. The value for `Cc1ccc(C2=C/C(=C\c3cccnc3)C(=O)O2)cc1` was 43.1% (active); that for `COc1ccc(-c2c(C#N)cnc(C)c2C)c(O)c1OC` was -4.81%; that for `O=C(Cc1ccc([N+](=O)[O-])cc1)NCCS(=O)(=O)N1CCN(c2ccccc2)CC1` was -3.09%. With `CCCCCCN1C[C@H](O)[C@@H](n2cc(C3CC3)nn2)C[C@@H]1c1ccc(Cl)cc1`, the inhibition was -2.06%. Take `C[C@H]1CN([C@@H](C)CO)C(=O)c2cc(C3=CCCCC3)cnc2O[C@@H]1CN(C)C(=O)Cc1ccccc1`: the inhibition is 5.28%. Take `Cc1ccc(-c2ccc(CN3C(C)C(=O)N(Cc4cn(CCC5OCCCO5)nn4)CCS3(=O)=O)cc2)cc1` (stereo not drawn): the inhibition is 3.6%.

`C[C@H]1CN([C@@H](C)CO)C(=O)CCCn2cc(nn2)CO[C@@H]1CN(C)S(=O)(=O)c1ccc(-n2cccn2)cc1`: the inhibition was 4.52%.

Turning to `CC1C(=O)N(Cc2cn(CC3CCCCC3)nn2)CCS(=O)(=O)N1Cc1ccc(-c2cccc(N(C)C)c2)cc1` (stereo not drawn), the inhibition was 6.34%. Take `Clc1ccc2nc(-c3ccccc3)nc(C(Cl)Cl)c2c1`: the inhibition was 86.7% (active). Take `COc1ccc2c(c1OC)C(=O)OC2Nc1nc(-c2ccccc2)cs1` (stereo not drawn): the inhibition was 22.9%. Turning to `O=C(O)CCCCCNc1ncnc2ccc(Br)cc12`, the inhibition is 3.15%. On to `COc1cc(C=NNC(=O)c2cccnc2)ccc1OC(=O)c1ccccc1F`, for which the inhibition was 5.47%. The value for `COc1ccc(Cl)cc1NC(=O)CN(C)C(=O)c1cn(-c2ccccc2)nc1-c1cccs1` was 2.49%. To `CC(=O)N1CCCc2cc(S(=O)(=O)N3CCCC(C(=O)N4CCN(c5cccc(Cl)c5)CC4)C3)ccc21` (stereo not drawn) belongs 42.1% (active); to `CCN(CC)C(=O)C1=C(C)N(Cc2ccc(OC)cc2)C(=O)C(CC(=O)NCc2ccco2)C1` (stereo not drawn), -5.75%. `COc1cc(CNC2CCCC2)c(Br)cc1OCc1ccccc1`: the inhibition was -15.5%.

With `O=C(C1=C[C@H](c2ccc(C(F)(F)F)cc2)C[C@H](OCc2ccc(CO)cc2)O1)N1CCN(Cc2ccccc2)CC1`, the inhibition is -10.6%. In the case of `CCOC(=O)C(=Cc1ccccc1)C(=O)c1ccccc1`, the inhibition was 31.5%. In the case of `O=C(Nc1cc(F)ccc1F)c1ccc2c(=O)n3c(nc2c1)CCC3`, the inhibition is -23.7%. To `O=C1CCC(=O)N1CCC(=O)N(C(=O)NC1CCCCC1)C1CCCCC1` belongs -0.58%; to `CNC(=O)C[C@H]1C(=O)N(Cc2ccccc2)C[C@@H]1CSC`, -2.82%; to `COc1ccc(OC)c(NC(=O)C2CCCN2S(=O)(=O)c2ccc3c(c2)CC(C)N3C(C)=O)c1` (stereo not drawn), 1.47%. For `CNC(=O)c1csc(-c2ccccc2)n1`, the inhibition is 6.33%.

`C[C@@H]1CN([C@@H](C)CO)C(=O)c2cc(Br)cnc2O[C@@H]1CN(C)C(=O)C1CCCCC1`: the inhibition was -0.141%.

`CCNC(=S)N1CCN(c2ncccn2)CC1`: the inhibition was -18.8%. For the molecule `COc1cccc(/C=N/NC(=O)c2[nH]nc3c2CCc2ccccc2-3)c1O`, the inhibition is 69.4% (active).

As for `COc1ccc(C(=O)N/N=C(\C)CC(=O)Nc2ccc(Cl)cn2)cc1`, the inhibition is -1.25%. To `Cc1nonc1C(=O)N/N=C/c1ccc(O)cc1` belongs -10.7%. With `CNS(=O)(=O)c1ccc2c(c1)[nH]c(=S)n2C`, the inhibition is 8.35%. Take `CC(=O)Nc1ccc2c3c(ccc([N+](=O)[O-])c13)CC2`: the inhibition was 3.38%. As for `CC(=O)c1ccc(Oc2cc(C)nc(-n3nc(C)cc3C)n2)cc1`, the inhibition is 89.4% (active).

For the molecule `COc1cccc(NC(=O)N(C)C[C@@H]2Oc3ncc(Br)cc3C(=O)N([C@@H](C)CO)C[C@H]2C)c1`, the inhibition is 1.17%.

On to `Cc1ccccc1C(=O)NC(=S)NC1CC1`, for which the inhibition was 2.37%. With `COc1ccc(CCNC(=O)CN(c2ccccc2)S(=O)(=O)c2ccccc2)cc1`, the inhibition was -10.2%. Take `Oc1c(CN2CCCC2)cc(COCc2ccccc2)c2cccnc12`: the inhibition is 69% (active).

For the molecule `COc1cc(SC)ccc1C(=O)NNC(=O)C1COc2ccccc2O1` (stereo not drawn), the inhibition is 3.35%. Consider `CC1=C(C(=O)N2CCOCC2)CC(CC(=O)NCc2ccco2)C(=O)N1Cc1ccc(F)cc1` (stereo not drawn), for which the inhibition is 3.55%. To `COc1cc(SC)ccc1C(=O)Nc1nc(C)cs1` belongs 77% (active). As for `COc1ccc(C(C)(C)C)cc1NC(=O)CN(C)C1=NS(=O)(=O)c2ccccc21`, the inhibition was -11.2%. On to `CNC(=O)c1csc(Cc2c(Cl)sc3ccc(Cl)cc23)n1`, for which the inhibition was 54.8% (active). The value for `O=C(CSc1ncnc2sccc12)NC1CCS(=O)(=O)C1` (stereo not drawn) was 5.19%; that for `Cc1ccc(S(=O)(=O)N(CCc2ccccc2)c2ccc3c(c2)C2CC3CCN2C(=O)OCc2ccccc2)cc1` (stereo not drawn) was -3.7%; that for `Cc1ccccc1NC(=O)Cc1nc(COC(=O)C(C)(C)Oc2ccc(Cl)cc2)cs1` was -2.11%. Take `c1ccc(CNCc2ccc(CNCc3ccccc3)cc2)cc1`: the inhibition is -5.41%. For `CCOC(=O)C1CCN(C(=O)c2ccc3c(=O)n4nc(Nc5ccccc5CC)sc4nc3c2)CC1`, the inhibition is 0.7%. Turning to `O=C(Nc1ccc(C(=O)N2CCOCC2)cc1)Nc1cccc(C(F)(F)F)c1`, the inhibition is 65.4% (active).

In the case of `COC(=O)c1sc(NC(=O)c2ccc(OC)cc2OC)nc1C`, the inhibition is 56.8% (active). To `COc1ccc(/C=C2\CCc3ccccc3C2=O)c(OC)c1OC` belongs -2.98%; to `O=C(O)C1=C(C(=O)O)C2CCC1C2`, -22.4%.

For the molecule `CCc1ccc(CN(C)C(=O)CCc2nnc(-c3ccc(-c4ccccc4)cc3)o2)nc1`, the inhibition was 5.34%.

Turning to `CSc1ncnc2c1ncn2CCCNCC1CCCCC1`, the inhibition is 3.66%. In the case of `O=NN(CCCl)C(=O)NCCc1cccc[n+]1[O-]`, the inhibition was 1.36%. In the case of `C=CCNc1cnn(-c2ccc(C)cc2)c(=O)c1Cl`, the inhibition is -12.1%. As for `CCN(CC)c1ccc(NC(=O)c2ccc(Cl)nc2)cc1`, the inhibition is 2.91%. Take `COc1cccc(NC(=O)Nc2ccc(F)cc2)c1`: the inhibition is -3.33%.

For `O=C(OCc1cn([C@@H]2C[C@H](c3ccc(Cl)cc3)N(Cc3cccs3)C[C@H]2O)nn1)c1ccccc1`, the inhibition is 3.08%. Regarding `COc1ccc(/C=C2\SC(=S)N(CCC(=O)N3CCOCC3)C2=O)cc1OC`, the inhibition was 9.24%. With `O=C(N/N=C/c1ccccc1O)C1CCCC1`, the inhibition was 0.696%.

As for `CC(C)c1cc(C(=O)NC2CCCCCC2)c2ccccc2n1`, the inhibition is -2.77%. On to `CCn1cc(C(=O)N2CCN(Cc3ccc4c(c3)OCO4)CC2)c2cc(OC)c(OC)cc2c1=O`, for which the inhibition was -0.487%. To `C=C(C)C(=O)O[C@H]1C/C(C)=C\C(=O)/C=C(\C)[C@H](O)[C@@H]2OC(=O)C(=C)[C@@H]21` belongs 88.8% (active).

For the molecule `COc1ccccc1-n1c(SCC(=O)Nc2ccc(Cl)cc2)nc(O)c(Cc2ccccc2)c1=O`, the inhibition was -7.65%.
